In ChEMBL document CHEMBL4296182, “CO-ADD screening of NIH NCI Diversity Set V”:
For part of these data: Entries with a potency or affinity are not part of this list.

Columns and labels:
Staphylococcus aureus = test: Antibacterial activity against Staphylococcus aureus MRSA ATCC 43300 (CO-ADD:GP_020); MIC in CAMBH media using NBS plates, by Resazurin F(560/590); format: functional; settings: Concentration 20 uM, ASSAY_TEST Inhibition of Bacterial Growth, detection method Resazurin, Fluorescence (ex560/em590), MEDIA CAMHB, plate type 384well, CORNING #3640, time 18 hr
Acinetobacter baumannii = test: Antibacterial activity against Acinetobacter baumannii ATCC 19606 (CO-ADD:GN_034); MIC in CAMBH media using NBS plates, by Resazurin F(560/590); format: functional; settings: Concentration 20 uM, ASSAY_TEST Inhibition of Bacterial Growth, detection method Resazurin, Fluorescence (ex560/em590), MEDIA CAMHB, plate type 384well, CORNING #3640, time 18 hr
Escherichia coli = test: Antibacterial activity against Escherichia coli ATCC 25922 (CO-ADD:GN_001); MIC in CAMBH media using NBS plates, by Resazurin F(560/590); format: functional; settings: Concentration 20 uM, ASSAY_TEST Inhibition of Bacterial Growth, detection method Resazurin, Fluorescence (ex560/em590), MEDIA CAMHB, plate type 384well, CORNING #3640, time 18 hr
Klebsiella pneumoniae = settings: Concentration 20 uM; ASSAY_TEST Inhibition of Bacterial Growth; detection method Absorption (OD600); MEDIA CAMHB; plate type 384well; NBS; CORNING #3640; time 18 hr
Candida albicans = settings: 20 µM
Cryptococcus neoformans = settings: Concentration 20 uM; ASSAY_TEST Inhibition of Fungal Growth; detection method Resazurin; Absorption (OD600-OD570); plate type 384well; NBS; CORNING #3640

**Q.** Which results are given for `COc1cccc2nc3cc(C)c(C)cc3nc12`?
**A.** Inhibition (Staphylococcus aureus): 20.84%; Inhibition (Acinetobacter baumannii): 3.71%; Inhibition (Escherichia coli): 12.65%; Inhibition (Klebsiella pneumoniae): 1.37%; Inhibition (Candida albicans): 1.48%; Inhibition (Cryptococcus neoformans): -8.3%

**Q.** Which results are given for `CN1CCC=C(C(=O)N2c3ccccc3Sc3ccc(Cl)cc32)C1.O=C(O)CCC(=O)O`?
**A.** Inhibition (Staphylococcus aureus): 8.59%; Inhibition (Acinetobacter baumannii): -10%; Inhibition (Escherichia coli): 17.87%; Inhibition (Klebsiella pneumoniae): -0.76%; Inhibition (Candida albicans): -1.22%; Inhibition (Cryptococcus neoformans): -4.64%

**Q.** `CN(C)c1ccc2c(c1)Sc1cc(N(C)C)ccc1N2C(=O)c1ccccc1` was tested. Which Inhibition (Staphylococcus aureus) did it give?
**A.** Its Inhibition is -9.71%.

**Q.** And the Inhibition (Acinetobacter baumannii)?
**A.** Its Inhibition is 0.08%.

**Q.** And the Inhibition (Escherichia coli)?
**A.** The Inhibition was 1.67%.

**Q.** What about the Inhibition (Klebsiella pneumoniae) of the same compound?
**A.** The Inhibition was 25.07%.

**Q.** And the Inhibition (Candida albicans)?
**A.** Its Inhibition is 11%.

**Q.** What about the Inhibition (Cryptococcus neoformans) of the same compound?
**A.** The Inhibition was -3.81%.

**Q.** How did the Inhibition (Staphylococcus aureus) turn out when `Cn1c(C(=O)c2ccncc2)cc2ccccc21` was run?
**A.** Its Inhibition is 10.4%.

**Q.** And the Inhibition (Acinetobacter baumannii)?
**A.** Its Inhibition is 13.49%.

**Q.** And the Inhibition (Escherichia coli)?
**A.** The Inhibition was 0.36%.

**Q.** And the Inhibition (Klebsiella pneumoniae)?
**A.** Its Inhibition is 4.66%.

**Q.** What about the Inhibition (Candida albicans) of the same compound?
**A.** Its Inhibition is 5.59%.

**Q.** What about the Inhibition (Cryptococcus neoformans) of the same compound?
**A.** The Inhibition was -4.68%.

**Q.** How did the Inhibition (Staphylococcus aureus) turn out when `Cn1ncc2c(Nc3ccc(Br)cc3)nc(Nc3ccc(Br)cc3)nc21` was run?
**A.** The Inhibition was 3.19%.

**Q.** And the Inhibition (Acinetobacter baumannii)?
**A.** The Inhibition was -7.92%.

**Q.** And the Inhibition (Escherichia coli)?
**A.** Its Inhibition is 12.54%.

**Q.** And the Inhibition (Klebsiella pneumoniae)?
**A.** The Inhibition was 2.31%.

**Q.** What about the Inhibition (Candida albicans) of the same compound?
**A.** Its Inhibition is -0.11%.

**Q.** What about the Inhibition (Cryptococcus neoformans) of the same compound?
**A.** Its Inhibition is -3.38%.

**Q.** What does the source list for `Cc1nc2[nH]c(=O)n(O)c(=O)c2s1`?
**A.** Inhibition (Staphylococcus aureus): 4.12%; Inhibition (Acinetobacter baumannii): -18.15%; Inhibition (Escherichia coli): 5.04%; Inhibition (Klebsiella pneumoniae): 12.49%; Inhibition (Candida albicans): 3.41%; Inhibition (Cryptococcus neoformans): -6.64%

**Q.** `CC(C)(C)N=C(S)NC(C)(C)C` was tested. Which Inhibition (Staphylococcus aureus) did it give?
**A.** Its Inhibition is 10.55%.

**Q.** And the Inhibition (Acinetobacter baumannii)?
**A.** The Inhibition was -9.16%.

**Q.** What about the Inhibition (Escherichia coli) of the same compound?
**A.** The Inhibition was 4.33%.

**Q.** What about the Inhibition (Klebsiella pneumoniae) of the same compound?
**A.** Its Inhibition is 8.8%.

**Q.** What about the Inhibition (Candida albicans) of the same compound?
**A.** The Inhibition was 1%.

**Q.** What about the Inhibition (Cryptococcus neoformans) of the same compound?
**A.** The Inhibition was -0.12%.

**Q.** Which Inhibition (Staphylococcus aureus) does the source give for `O=C(O)c1ccccc1-c1ccccc1C(=O)Nc1ccc2c(c1)nc(O)c1ccccc12` here?
**A.** The Inhibition was 7.3%.

**Q.** And the Inhibition (Acinetobacter baumannii)?
**A.** The Inhibition was -9.28%.

**Q.** What about the Inhibition (Escherichia coli) of the same compound?
**A.** Its Inhibition is 10.96%.

**Q.** What about the Inhibition (Klebsiella pneumoniae) of the same compound?
**A.** Its Inhibition is 7.34%.

**Q.** What about the Inhibition (Candida albicans) of the same compound?
**A.** Its Inhibition is 7.22%.

**Q.** And the Inhibition (Cryptococcus neoformans)?
**A.** Its Inhibition is -6.01%.

**Q.** Which Inhibition (Staphylococcus aureus) does the source give for `O=C(Nc1ccsn1)c1ccc(Cl)cc1Cl` here?
**A.** Its Inhibition is 2.74%.

**Q.** What about the Inhibition (Acinetobacter baumannii) of the same compound?
**A.** The Inhibition was -9.67%.

**Q.** And the Inhibition (Escherichia coli)?
**A.** Its Inhibition is 7.73%.

**Q.** What about the Inhibition (Klebsiella pneumoniae) of the same compound?
**A.** The Inhibition was 13.89%.

**Q.** And the Inhibition (Candida albicans)?
**A.** The Inhibition was 3.31%.

**Q.** And the Inhibition (Cryptococcus neoformans)?
**A.** Its Inhibition is 7.18%.

**Q.** What does the source list for `Cc1ccc(-n2nnnc2-c2cccnc2)cc1`?
**A.** Inhibition (Staphylococcus aureus): 21.74%; Inhibition (Acinetobacter baumannii): -2.15%; Inhibition (Escherichia coli): 12.35%; Inhibition (Klebsiella pneumoniae): 4.8%; Inhibition (Candida albicans): -0.65%; Inhibition (Cryptococcus neoformans): -9.13%

**Q.** Which results are given for `CCNc1ccccc1C(=O)O`?
**A.** Inhibition (Staphylococcus aureus): 19.64%; Inhibition (Acinetobacter baumannii): -10.34%; Inhibition (Escherichia coli): 13.74%; Inhibition (Klebsiella pneumoniae): 16.83%; Inhibition (Candida albicans): 5.51%; Inhibition (Cryptococcus neoformans): 2.27%

**Q.** Which Inhibition (Staphylococcus aureus) does the source give for `CN(C)Cc1c[nH]c2nccnc12` here?
**A.** Its Inhibition is 11.84%.

**Q.** What about the Inhibition (Acinetobacter baumannii) of the same compound?
**A.** The Inhibition was -4.46%.

**Q.** What about the Inhibition (Escherichia coli) of the same compound?
**A.** The Inhibition was 11.46%.

**Q.** What about the Inhibition (Klebsiella pneumoniae) of the same compound?
**A.** The Inhibition was 8.34%.

**Q.** And the Inhibition (Candida albicans)?
**A.** The Inhibition was 0.19%.

**Q.** What about the Inhibition (Cryptococcus neoformans) of the same compound?
**A.** The Inhibition was 2.55%.

**Q.** How did the Inhibition (Staphylococcus aureus) turn out when `CCOC(=O)c1nc(SC)n(C)c1C(=O)OCC` was run?
**A.** The Inhibition was 10.21%.

**Q.** And the Inhibition (Acinetobacter baumannii)?
**A.** The Inhibition was -12.95%.

**Q.** What about the Inhibition (Escherichia coli) of the same compound?
**A.** Its Inhibition is 18.32%.

**Q.** And the Inhibition (Klebsiella pneumoniae)?
**A.** The Inhibition was 2.22%.

**Q.** And the Inhibition (Candida albicans)?
**A.** Its Inhibition is 0.39%.

**Q.** And the Inhibition (Cryptococcus neoformans)?
**A.** The Inhibition was -13.08%.

**Q.** Which Inhibition (Staphylococcus aureus) does the source give for `C/C(=N\O)[C@H]1CC[C@H]2[C@@H]3CC[C@@H]4C/C(=N/O)CC[C@]4(C)[C@H]3[C@@](C)(O)C[C@]12C` here?
**A.** Its Inhibition is 13.92%.

**Q.** What about the Inhibition (Acinetobacter baumannii) of the same compound?
**A.** The Inhibition was 2.13%.

**Q.** What about the Inhibition (Escherichia coli) of the same compound?
**A.** The Inhibition was 6.69%.

**Q.** What about the Inhibition (Klebsiella pneumoniae) of the same compound?
**A.** The Inhibition was 4.28%.

**Q.** What about the Inhibition (Candida albicans) of the same compound?
**A.** The Inhibition was 2.6%.

**Q.** What about the Inhibition (Cryptococcus neoformans) of the same compound?
**A.** Its Inhibition is -11.49%.

**Q.** `CCNC(=O)Oc1cccnc1O` was tested. Which Inhibition (Staphylococcus aureus) did it give?
**A.** The Inhibition was 2.22%.

**Q.** What about the Inhibition (Acinetobacter baumannii) of the same compound?
**A.** Its Inhibition is -10.2%.

**Q.** And the Inhibition (Escherichia coli)?
**A.** The Inhibition was 11.39%.

**Q.** And the Inhibition (Klebsiella pneumoniae)?
**A.** Its Inhibition is 5.97%.

**Q.** And the Inhibition (Candida albicans)?
**A.** Its Inhibition is 1.04%.

**Q.** What about the Inhibition (Cryptococcus neoformans) of the same compound?
**A.** Its Inhibition is -16.02%.
